{"source": "the supplement of paper PMC6555819"}
{"tested_on": "VDR:RXRa (NR concentration 270 nM, RXRa partner concentration 90 nM)", "test": "PBM binding z-score (relative to random genomic background probes); higher = stronger binding; sequences stand for … in GC…GCGATTGACAGCGTAGAATGAAGG", "description": "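Protein-binding microarray (Agilent 4x180K custom design, double-stranded 60-nt probes: 5' GC cap, 34-nt variable region, 24-nt constant primer region; full probe sequence given). Purified or IVT nuclear receptor:RXRα heterodimers (3:1 NR:RXRα, mostly 270:90 nM) or homodimers were incubated for 1 h in PBS with 2% milk and no ligand, then detected with Alexa488 antibodies. Fluorescence from o1-orientation probes (~5 replicates averaged) was converted to z-scores against 500 random hg19 background probes. Variable regions are seed direct-repeat (DR0–DR5) sites, all their single-nucleotide variants and half-site ablations.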"}
{"sequence": "ATATGTAGGTTGAGGGTCATTCAGGTTGGTTCGC", "PBM binding z-score": 4.78}
{"sequence": "AGAATGAGGTTATTAAGATCAGGAAATTGCGGTC", "PBM binding z-score": 2.43}
{"sequence": "CGTTAAAGTTCAAGGTAACGTAACAGAAAGCAGC", "PBM binding z-score": 3.02}
{"sequence": "ATCTCTAGGTAAGACTCATTTCAGTGAAGAACGC", "PBM binding z-score": 0.308}
{"sequence": "TCTTGTAGATCAGCAGGTTAGGAAAGCTGGCCAA", "PBM binding z-score": 0.153}
{"sequence": "ACTATTAGTTGAAACGAGGGCAACCGATAGGTTG", "PBM binding z-score": 1.63}
{"sequence": "ACAGACAGGTGAGTGAAGGTAACTCATCTGGACG", "PBM binding z-score": -0.347}
{"sequence": "CCTGCTAGGTCAATGGGCAGCTAAAGCAGCTCGC", "PBM binding z-score": 0.356}
{"sequence": "ATCGAAAAGTCGACGAGGTGAGTATACACCGTTT", "PBM binding z-score": 0.461}
{"sequence": "ACAGACAGGTGATGAAGGTGACTCAGGCTATCAT", "PBM binding z-score": 0.516}
{"sequence": "CTATCAAGGTGAACAAGGTCGTTGATTACTATTC", "PBM binding z-score": 6.12}
{"sequence": "ACTAGCAGGCCAAGTTTGGGTCACTCTAACAAAG", "PBM binding z-score": 0.395}
{"sequence": "TCTATTATTTGATTAGGGCAACCGAAACAGCGGA", "PBM binding z-score": 0.857}
{"sequence": "GCACACAGGTGAAACGCAGGTAACTCAGGGTGGC", "PBM binding z-score": -0.336}
{"sequence": "TCATTTAGGTAAACAGGTGAAAGTCCGTAAGTTA", "PBM binding z-score": 1.26}
{"sequence": "CAGCCTAGGTCACGGCCAGTATAGGAGGAACGTT", "PBM binding z-score": 2.68}
{"sequence": "CGAACTAGGTCAAGTACAGTGAATCTCCGCACGC", "PBM binding z-score": 2.02}
{"sequence": "ACGGACAGGTGAGTGAAGGTAACTCAGCTGGACG", "PBM binding z-score": -0.381}
{"sequence": "TGTCAAAGTTCAAAGGGAACGTAAGTATCCACAC", "PBM binding z-score": 4.92}
{"sequence": "ATCGAAAGGTCGACGAGGTGAGGATACACCGTTT", "PBM binding z-score": 5.19}
{"sequence": "CGAACTAGGTCATCCAGGACAGTGGATACATTGA", "PBM binding z-score": 4.5}
{"sequence": "CGTCAAAGTTCAACGTAACGTAACAGAAAGCAGC", "PBM binding z-score": 3.97}
{"sequence": "CCTGCTAGGTCATGGCCAGCTAATCTACAGTATG", "PBM binding z-score": 1.43}
{"sequence": "TCTTGTAGTTCAAAGGTTAAGAAAGCCGAAGCCT", "PBM binding z-score": 3.68}
{"sequence": "ATCTCTAGGTAAAAGTTCACTGAATCCCGAGGAT", "PBM binding z-score": 2.58}
{"sequence": "CAAACTAGGTCACGAAAGGTTAAAGTCGAATGAC", "PBM binding z-score": 5.27}
{"sequence": "TCTAGTTGGTCAGGGAGGTCACACACGACGGGTA", "PBM binding z-score": 5.4}
{"sequence": "CGTCACAGTTCAACTAAGGTAACGTAAAGCACGC", "PBM binding z-score": 2.92}
{"sequence": "TTACCAAGGTGAGCTGCGGTCGTTGATCCAACTC", "PBM binding z-score": 0.235}
{"sequence": "ACTATTAGTTGAGACGAGGGTAACCGATAGGTTG", "PBM binding z-score": 0.26}
{"sequence": "GATACAGGGTCAGCTAGAGGCCAAAGTATGGAAA", "PBM binding z-score": 4.26}
{"sequence": "TCTCGTAGGACACGAAAGGTCAGAGCTCGACATC", "PBM binding z-score": 3.09}
{"sequence": "TCTTGTAGATCAGCGGGTTAAGAAAGCTGGCCAA", "PBM binding z-score": 0.539}
{"sequence": "GCTTGTAGATCAAGTTTAAGAAAGACTAAGCTAA", "PBM binding z-score": -0.096}
{"sequence": "ACACACAGGTGATGAAGGTAACTCAGGCTATCAT", "PBM binding z-score": 0.511}
{"sequence": "ACTAGCAGGCCAAGTTTGGGTCAGTCAAACAAAG", "PBM binding z-score": 0.056}
{"sequence": "ATCGAAAGGCCGAGGTGAGTATAGAGAAAGGGAA", "PBM binding z-score": -0.47}
{"sequence": "AGAAGGAGGTTACCAAAGATCAGGGAAACGCTTG", "PBM binding z-score": 0.838}
{"sequence": "ATCGAAAGGTCGAGGTGAGGATAGAGAAAGGGAA", "PBM binding z-score": 2.63}
{"sequence": "TCTCGGAGGACACGAAAGGTCAGATCTCGACATC", "PBM binding z-score": 3.38}
